Results as given in PubChem BioAssay AID1159580 (chemical genetic matrix, 2015).
Among all 5,500 compounds or so, about 2,000 (36%) were called active. About 18% were inconclusive and are not listed. Cut-off read from the data, not from the text of the source: active = normalized growth mostly below about 0.91 (no sharp cut-off); inconclusive = no clear call, values can overlap the other calls; inactive = mostly above about 0.92. This is one part of the list.

Test: chemical genetic growth profiling, strain panel (AID 1159580);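 note: tested at 20 µM; growth read once vehicle control cultures reached saturation at 30 °C; 1 = growth at the plate median or of vehicle wells; lower values mean less growth of the strain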
Settings: S. cerevisiae deletion strains, growth OD

Measured: normalized growth

O=c1c(O)c(-c2ccccc2)oc2cccc(O)c12
inactive: locus YDL005C, strain med2, stronger effect = lower value 0.997 | locus YDL040C, strain nat1, stronger effect = lower value 0.953 | locus YDR159W, strain sac3, stronger effect = lower value 0.89 | locus YDR195W, strain ref2 1.02 | locus YGL227W, strain vid30, stronger effect = lower value 0.929 | locus YHR013C, strain ard1, stronger effect = lower value 0.943 | locus YJL115W, strain asf1, stronger effect = lower value 0.906 | locus YKR091W, strain srl3, stronger effect = lower value 0.934 | locus YLR113W, strain HOG1, stronger effect = lower value 0.935 | locus YLR384C, strain iki3, stronger effect = lower value 0.922 | locus YMR125W, strain sto1, stronger effect = lower value 0.991 | locus YNL322C, strain KRE1 (second series), stronger effect = lower value 0.926 | locus YOR080W, strain dia2, stronger effect = lower value 0.925 | locus YPL106C, strain sse1, stronger effect = lower value 0.896 | locus YPL240C, strain hsp82, stronger effect = lower value 0.936 | locus YPL256C, strain CLN2, stronger effect = lower value 0.87
active: locus YAL021C, strain ccr4, stronger effect = lower value 0.725 | locus YAL026C, strain drs2, stronger effect = lower value 0.55 | locus YAL030W, strain snc1, stronger effect = lower value 0.881 | locus YBL061C, strain skt5, stronger effect = lower value 0.802 | locus YBR009C, strain hhf1, stronger effect = lower value 0.856 | locus YBR023C, strain chs3, stronger effect = lower value 0.666 | locus YBR171W, strain sec66, stronger effect = lower value 0.838 | locus YBR231C, strain swc5, stronger effect = lower value 0.733 | locus YBR279W, strain paf1, stronger effect = lower value 0.867 | locus YCL011C, strain gbp2, stronger effect = lower value 0.847 | locus YCL016C, strain dcc1, stronger effect = lower value 0.851 | locus YCL061C, strain MRC1, stronger effect = lower value 0.821 | locus YCL069W, strain vba3, stronger effect = lower value 0.816 | locus YCR088W, strain abp1, stronger effect = lower value 0.899 | locus YDR001C, strain nth1, stronger effect = lower value 0.891 | locus YDR069C, strain doa4, stronger effect = lower value 0.788 | locus YDR137W, strain rgp1, stronger effect = lower value 0.372 | locus YDR297W, strain sur2, stronger effect = lower value 0.919 | locus YDR334W, strain swr1, stronger effect = lower value 0.759 | locus YDR335W, strain msn5, stronger effect = lower value 0.852 | locus YDR392W, strain spt3, stronger effect = lower value 0.282 | locus YEL003W, strain gim4, stronger effect = lower value 0.875 | locus YEL037C, strain rad23, stronger effect = lower value 0.893 | locus YEL061C, strain CIN8 (second series), stronger effect = lower value 0.905 | locus YER015W, strain faa2, stronger effect = lower value 0.852 | locus YER016W, strain bim1, stronger effect = lower value 0.914 | locus YER111C, strain swi4, stronger effect = lower value 0.878 | locus YER155C, strain BEM2 (second series), stronger effect = lower value 0.751 | locus YFR010W, strain ubp6, stronger effect = lower value 0.726 | locus YGL167C, strain pmr1, stronger effect = lower value 0.886 | locus YGL173C, strain kem1, stronger effect = lower value 0.599 | locus YGL240W, strain doc1, stronger effect = lower value 0.739 | locus YGL253W, strain hxk2, stronger effect = lower value 0.621 | locus YHR027C, strain rpn1, stronger effect = lower value 0.751 | locus YHR030C, strain SLT2, stronger effect = lower value 0.72 | locus YHR079C, strain IRE1, stronger effect = lower value 0.839 | locus YHR142W, strain chs7, stronger effect = lower value 0.539 | locus YJL092W, strain hpr5, stronger effect = lower value 0.863 | locus YJL095W, strain BCK1 (second series), stronger effect = lower value 0.368 | locus YJL095W, strain BCK1, stronger effect = lower value 0.733 | locus YJL129C, strain trk1, stronger effect = lower value 0.673 | locus YJL154C, strain vps35, stronger effect = lower value 0.917 | locus YJL164C, strain tpk1, stronger effect = lower value 0.826 | locus YJL166W, strain qcr8, stronger effect = lower value 0.836 | locus YJL187C, strain SWE1, stronger effect = lower value 0.84 | locus YJR066W, strain TOR1, stronger effect = lower value 0.741 | locus YKL160W, strain elf1, stronger effect = lower value 0.881 | locus YKR026C, strain gcn3, stronger effect = lower value 0.917 | locus YLL001W, strain dnm1, stronger effect = lower value 0.826 | locus YLL026W, stronger effect = lower value 0.829 | locus YLL041C, strain sdh2, stronger effect = lower value 0.923 | locus YLR027C, strain aat2, stronger effect = lower value 0.842 | locus YLR221C, strain rsa3, stronger effect = lower value 0.815 | locus YLR258W, strain gsy2, stronger effect = lower value 0.84 | locus YLR262C, strain YPT6 (second series), stronger effect = lower value 0.304 | locus YLR320W, strain mms22, stronger effect = lower value 0.661 | locus YLR342W, strain FKS1, stronger effect = lower value 0.827 | locus YLR357W, strain rsc2, stronger effect = lower value 0.821 | locus YLR370C, strain arc18, stronger effect = lower value 0.789 | locus YML120C, strain ndi1, stronger effect = lower value 0.828 | locus YMR058W, strain fet3, stronger effect = lower value 0.206 | locus YMR129W, stronger effect = lower value 0.916 | locus YMR205C, strain PFK2, stronger effect = lower value 0.715 | locus YMR231W, strain pep5, stronger effect = lower value 0.304 | locus YNL071W, strain lat1, stronger effect = lower value 0.568 | locus YNL183C, strain NPR1, stronger effect = lower value 0.793 | locus YNL209W, strain ssb2, stronger effect = lower value 0.725 | locus YNL248C, strain rpa49, stronger effect = lower value 0.795 | locus YNR049C, strain mso1, stronger effect = lower value 0.89 | locus YOR001W, strain rrp6, stronger effect = lower value 0.818 | locus YOR070C, strain gyp1, stronger effect = lower value 0.835 | locus YOR083W, strain WHI5, stronger effect = lower value 0.826 | locus YOR106W, strain vam3, stronger effect = lower value 0.546 | locus YOR231W, strain MKK1, stronger effect = lower value 0.822 | locus YOR265W, strain rbl2, stronger effect = lower value 0.88 | locus YOR270C, strain vph1, stronger effect = lower value 0.445 | locus YOR290C, strain snf2, stronger effect = lower value 0.795 | locus YPL051W, strain arl3, stronger effect = lower value 0.696 | locus YPL078C, strain atp4, stronger effect = lower value 0.779
